Assay [1] concerns the target Estrogen-related receptor gamma (Homo sapiens) (UniProt P62508). Description: ATG_ERRg_TRANS: Attagene TRANS-FACTORIAL HepG2 Assay for human Estrogen-Related Receptor gamma (ERRg) (AID 2282977; active = hit-call score of the fitted dose curve at least 0.9, where 1 is the maximum;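 note: hits increase reporter signal over DMSO so potencies reflect activators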). Conditions: HepG2 Attagene TRANS reporter, ERRg transactivation. Put shortly:
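Readout: fluorescent reporter-mRNA fragments resolved by capillary electrophoresis after RT-PCR and HpaI cut. Cells: transiently transfected HepG2 carrying GAL4-UAS reporters driven by exogenous NR-Gal4 chimeras, dosed 24 h. Activity fitted upward relative to DMSO baseline.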

The target of assay [2] is Oxysterols receptor LXR-alpha (Homo sapiens) (UniProt Q13133). Description: ATG_LXRa_TRANS: Attagene TRANS-FACTORIAL HepG2 Assay for human Liver X Receptor alpha (LXRa) (AID 2282980; active = hit-call score of the fitted dose curve at least 0.9, where 1 is the maximum). Conditions: HepG2 Attagene TRANS reporter, LXRa transactivation. Put shortly:
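Chemical-induced reporter mRNA measured by RT-PCR with fluorescent labelling and capillary electrophoresis after 24 h dosing of transiently transfected HepG2 cells expressing exogenous NR-Gal4 chimeras; increases scored against DMSO baseline.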

Assay [3] concerns the target Oxysterols receptor LXR-beta (Homo sapiens) (UniProt P55055). Nature of the assay: ATG_LXRb_TRANS: Attagene TRANS-FACTORIAL HepG2 Assay for human Liver X Receptor beta (LXRb) (AID 2282981; active = hit-call score of the fitted dose curve at least 0.9, where 1 is the maximum). Conditions: HepG2 Attagene TRANS GAL4-LXRb reporter, mRNA. In outline: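 Readout: fluorescent reporter mRNA fragments resolved by capillary electrophoresis after RT-PCR. System: transiently transfected human HepG2, exogenous LXRb-Gal4 chimera driving GAL4-UAS reporter, 24 h dosing. Activity fitted upward against DMSO baseline.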

Assay [4] has as its target Hepatocyte nuclear factor 4-alpha (Homo sapiens) (UniProt P41235). Nature of the assay: ATG_HNF4a_TRANS: Attagene TRANS-FACTORIAL HepG2 Assay for human Hepatocyte Nuclear Factor 4 alpha (HNF4a) (AID 2282982; active = hit-call score of the fitted dose curve at least 0.9, where 1 is the maximum). Conditions: HepG2 HNF4a transactivation reporter, mRNA readout. Put shortly:
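Transient MRTU transfection of HepG2, 24 h dosing. Readout: reporter mRNA via RT-PCR + capillary electrophoresis, fluorescence; activity fit upward relative to DMSO control.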

For assay [5], the target named is Transcriptional activator Myb (Homo sapiens) (UniProt P10242). Description: ATG_Myb_CIS: Attagene CIS-FACTORIAL HepG2 Assay for human Myeloblastosis (Myb) Proto-Oncogene Transcription Factor (AID 2282986). Conditions: HepG2 Attagene CIS-FACTORIAL Myb reporter transcription; actives raise or lower the signal. In outline:
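After 24 h of compound dosing, total RNA from transfected HepG2 cells is reverse-transcribed and the reporter sequences amplified, labeled and separated by capillary electrophoresis. Values come from bidirectional fitting against DMSO.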

Assay [6] deals with Nuclear respiratory factor 1 (Homo sapiens) (UniProt Q16656). Description: ATG_NRF1_CIS: Attagene CIS-FACTORIAL HepG2 Assay for human Nuclear Respiratory Factor 1 (NRF1) Orphan Gene (AID 2282987). Conditions: HepG2 NRF1 cis-element reporter, Attagene multiplex; actives raise or lower the signal. Put shortly:
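Measured: fluorescent reporter-specific RT-PCR products from transfected HepG2 cells, separated by capillary electrophoresis. Exposure lasted 24 h. Analysis used bidirectional curve fitting with DMSO as negative control.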

Assay [7] can be described thus: ATG_NFI_CIS: Attagene CIS-FACTORIAL HepG2 Assay for human Nuclear Factor I (NFI) (AID 2282989). Conditions: HepG2 cis-regulatory reporter, NFI response element transcription; actives raise or lower the signal. In outline: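 Reporter transcription driven by endogenous transcription factors in HepG2 cells; 24 h treatment. Quantitation by labelled RT-PCR fragments on capillary electrophoresis, gain- or loss-of-signal relative to DMSO.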

The target of assay [8] is Myc proto-oncogene protein (Homo sapiens) (UniProt P01106). Description: ATG_Myc_CIS: Attagene CIS-FACTORIAL HepG2 Assay for human Myelocytomatosis (Myc) Proto-Oncogene Transcription Factor (AID 2282990). Conditions: HepG2, Attagene cis-reporter transcription factor activity; actives raise or lower the signal. Put shortly: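 Read-out: fluorescent reporter mRNA fragments resolved by capillary electrophoresis after RT-PCR. Human HepG2 liver cells carried transfected cis-element reporter units and were dosed for 24 h. Gain or loss of signal fitted relative to DMSO baseline.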

The nature of assay [9]: ATG_NF_kB_CIS: Attagene CIS-FACTORIAL HepG2 Assay for human Nuclear Factor Kappa B (NF-kB) (AID 2282991). Conditions: HepG2 Attagene cis-factorial NF-kB reporter mRNA; actives raise or lower the signal. In outline:
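Fluorescence of labelled RT-PCR products separated by capillary electrophoresis gives reporter mRNA levels from transfected HepG2 cells exposed 24 h; values are fitted in both directions relative to DMSO.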

Assay [10] can be described thus: ATG_NRF2_ARE_CIS: Attagene CIS-FACTORIAL HepG2 Assay for human Nuclear Factor Erythroid 2 Related Factor 2 (NFR2) response to Antioxidant Response Elements (ARE) (AID 2282992). Conditions: HepG2 Attagene ARE/NRF2 reporter, transcription factor activity; actives raise or lower the signal. Put shortly:
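Endogenous transcription factor activity in human liver HepG2 cells is tracked via a cis-element-driven reporter within a multiplexed set. mRNA induction is read by RT-PCR and capillary electrophoresis after 24 h, with DMSO as baseline.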

Assay [11] is described as follows: ATG_Oct_MLP_CIS: Attagene CIS-FACTORIAL HepG2 Assay for human Octamer-Binding Transcription Factor (Oct) (AID 2282993). Conditions: HepG2 Attagene cis-factorial Oct reporter, mRNA; actives raise or lower the signal. In outline: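 Transfected HepG2 cells, 24 h treatment. Reporter mRNA quantified by RT-PCR–capillary electrophoresis; bidirectional fitting against DMSO.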

Assay [12] deals with Cellular tumor antigen p53 (Homo sapiens) (UniProt P04637). Nature of the assay: ATG_p53_CIS: Attagene CIS-FACTORIAL HepG2 Assay for human p53 Transcription Factor (AID 2282994). Conditions: HepG2 p53 cis-element reporter, Attagene mRNA; actives raise or lower the signal. In outline: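 Steps: transfect HepG2 with multiplexed cis reporter constructs; dose chemicals 24 h; extract RNA, reverse-transcribe, PCR-amplify reporter sequences; FAM-label, HpaI-digest, resolve fragments by CE. Activity fitted both directions relative to DMSO.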

Assay [13] in a line: BSK_3C_TissueFactor: BioMAP Diversity Plus: 3C Assay for Tissue Factor Biomarker Activity (AID 2282997). Conditions: BioMAP 3C HUVEC, tissue factor biomarker readout; actives raise or lower the signal. Put shortly:
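Tissue factor on primary human umbilical vein endothelium was read by ELISA 24 h after dosing, gain or loss relative to DMSO. Cytotoxicity ran alongside via SRB (0.1%, TCA-fixed, 560 nm).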

Assay [14] is described as follows: BSK_3C_uPAR: BioMAP Diversity Plus: 3C Assay for Urokinase-type plasminogen activator receptor (uPAR) Biomarker Activity (AID 2282998). Conditions: BioMAP 3C HUVEC, uPAR biomarker ELISA; actives raise or lower the signal. Put shortly:
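Readout: ELISA for surface uPAR. System: human umbilical vein endothelial primary cells, 24 h after chemical exposure. Analysis: bidirectional fit, DMSO baseline.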

Assay [15] can be described thus: ATG_M_06_TRANS: Attagene TRANS-FACTORIAL HepG2 Assay for M06 Transcription Factor (Internal Marker) (AID 2282983; active = hit-call score of the fitted dose curve at least 0.9, where 1 is the maximum). Conditions: HepG2 Attagene TRANS M06 internal marker reporter. Put shortly: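 Background-control reporter readout: after 24 h chemical exposure of transiently transfected HepG2 (GAL4-UAS reporter units), mRNA quantified by RT-PCR with fluorescent labeling and capillary electrophoresis. Gain-of-signal fitting against DMSO baseline.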

Assay [16] has as its target Nuclear receptor subfamily 4 group A member 2 (Homo sapiens) (UniProt P43354). Description: ATG_NURR1_TRANS: Attagene TRANS-FACTORIAL HepG2 Assay for human Nuclear Receptor Related Protein 1 (NURR1) (AID 2282985; active = hit-call score of the fitted dose curve at least 0.9, where 1 is the maximum). Conditions: HepG2 Attagene TRANS reporter, mRNA readout. Put shortly: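 Read-out: reporter mRNA induction by RT-PCR plus capillary electrophoresis with fluorescence detection, after 24 h dosing of transfected HepG2 cells. Exogenous NR-Gal4 chimera activity drives GAL4-UAS reporter; activity fitted upward versus DMSO.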

Assay [17] in a line: ATG_M_32_TRANS: Attagene TRANS-FACTORIAL HepG2 Assay for M32 Transcription Factor (Internal Marker) (AID 2282984; active = hit-call score of the fitted dose curve at least 0.9, where 1 is the maximum;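 note: transcript level of a background control reporter unit measured by RT-PCR and capillary electrophoresis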). Conditions: HepG2 Attagene TRANS M32 internal marker reporter. Put shortly:
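Read-out: fluorescent reporter cDNA fragments resolved by capillary electrophoresis after RT-PCR of total RNA. Transfected HepG2 cells were exposed to chemical for 24 h. Activity scored in the positive direction relative to DMSO.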

The target of assay [18] is Bile acid receptor (Homo sapiens) (UniProt Q96RI1). Nature of the assay: ATG_FXR_TRANS: Attagene TRANS-FACTORIAL HepG2 Assay for Farnesoid X Receptor (FXR) (AID 2282979; active = hit-call score of the fitted dose curve at least 0.9, where 1 is the maximum;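 note: hits raise reporter mRNA above DMSO so AC50 marks FXR activation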). Conditions: HepG2 Attagene TRANS FXR-GAL4 reporter transcription. In outline: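 Reporter transcripts from transfected HepG2 cells were measured 24 h after dosing, using RT-PCR with capillary electrophoresis of 6-FAM-labelled fragments. The read-out reflects activity of exogenous FXR-Gal4 chimera on GAL4-UAS units, with induction relative to DMSO.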

Consider 4 compounds from PubChem BioAssay (EPA / NIEHS).

Several values for one entry are separate records, joined by “and”; a condition that tells them apart may be missing. Equal entries are not always repeated. Records with an inconclusive call do not appear. Some compounds were tested as several samples or in several runs, with calls that do not always agree. Activity calls are given as the source filed them. Rule for the calls, unless noted: active = hit-call score of the fitted dose curve at least 0.9, where 1 is the maximum; inactive = score below 0.9.

Sequence of Oxysterols receptor LXR-beta (Homo sapiens) (P55055 whole entry, looked up, the tested form may be a part): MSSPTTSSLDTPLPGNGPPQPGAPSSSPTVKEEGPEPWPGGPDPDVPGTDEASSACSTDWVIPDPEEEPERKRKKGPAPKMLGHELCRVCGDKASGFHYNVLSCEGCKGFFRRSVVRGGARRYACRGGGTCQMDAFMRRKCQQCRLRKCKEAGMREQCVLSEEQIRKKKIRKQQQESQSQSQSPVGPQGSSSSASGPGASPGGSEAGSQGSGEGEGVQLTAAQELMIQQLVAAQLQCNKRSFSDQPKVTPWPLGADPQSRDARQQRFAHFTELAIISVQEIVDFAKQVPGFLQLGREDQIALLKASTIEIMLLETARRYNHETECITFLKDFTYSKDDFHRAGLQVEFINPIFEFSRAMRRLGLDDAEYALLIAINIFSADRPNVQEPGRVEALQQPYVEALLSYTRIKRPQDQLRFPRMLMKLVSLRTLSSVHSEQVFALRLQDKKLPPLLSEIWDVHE
Sequence of Hepatocyte nuclear factor 4-alpha (Homo sapiens) (P41235 whole entry, looked up): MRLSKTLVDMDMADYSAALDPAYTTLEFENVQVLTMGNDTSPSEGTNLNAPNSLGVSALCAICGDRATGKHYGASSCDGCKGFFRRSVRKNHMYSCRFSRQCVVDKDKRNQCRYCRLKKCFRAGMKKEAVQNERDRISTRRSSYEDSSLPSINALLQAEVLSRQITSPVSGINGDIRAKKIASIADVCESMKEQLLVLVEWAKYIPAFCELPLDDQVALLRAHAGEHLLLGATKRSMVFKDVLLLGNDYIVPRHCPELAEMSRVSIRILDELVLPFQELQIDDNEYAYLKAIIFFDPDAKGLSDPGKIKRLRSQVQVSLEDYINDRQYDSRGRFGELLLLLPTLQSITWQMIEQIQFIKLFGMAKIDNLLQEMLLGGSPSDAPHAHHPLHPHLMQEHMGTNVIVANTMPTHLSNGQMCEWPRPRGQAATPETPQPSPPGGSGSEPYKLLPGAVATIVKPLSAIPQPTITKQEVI
Sequence of Nuclear respiratory factor 1 (Homo sapiens) (Q16656 whole entry, looked up): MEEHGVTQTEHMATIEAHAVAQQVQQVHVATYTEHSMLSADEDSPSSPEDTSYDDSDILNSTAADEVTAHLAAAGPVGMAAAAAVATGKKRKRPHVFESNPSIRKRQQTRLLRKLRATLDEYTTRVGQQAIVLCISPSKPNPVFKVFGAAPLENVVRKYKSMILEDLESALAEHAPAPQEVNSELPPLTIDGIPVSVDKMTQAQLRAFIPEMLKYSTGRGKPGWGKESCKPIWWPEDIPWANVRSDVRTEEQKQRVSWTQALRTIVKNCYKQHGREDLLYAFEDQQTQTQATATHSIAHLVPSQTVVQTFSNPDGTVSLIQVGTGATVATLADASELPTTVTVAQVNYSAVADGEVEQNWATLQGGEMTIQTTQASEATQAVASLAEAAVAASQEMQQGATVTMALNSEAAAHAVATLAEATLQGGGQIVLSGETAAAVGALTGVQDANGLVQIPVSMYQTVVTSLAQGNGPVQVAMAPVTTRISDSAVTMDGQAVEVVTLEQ
Sequence of Cellular tumor antigen p53 (Homo sapiens) (P04637 whole entry, looked up, the tested form may be a part): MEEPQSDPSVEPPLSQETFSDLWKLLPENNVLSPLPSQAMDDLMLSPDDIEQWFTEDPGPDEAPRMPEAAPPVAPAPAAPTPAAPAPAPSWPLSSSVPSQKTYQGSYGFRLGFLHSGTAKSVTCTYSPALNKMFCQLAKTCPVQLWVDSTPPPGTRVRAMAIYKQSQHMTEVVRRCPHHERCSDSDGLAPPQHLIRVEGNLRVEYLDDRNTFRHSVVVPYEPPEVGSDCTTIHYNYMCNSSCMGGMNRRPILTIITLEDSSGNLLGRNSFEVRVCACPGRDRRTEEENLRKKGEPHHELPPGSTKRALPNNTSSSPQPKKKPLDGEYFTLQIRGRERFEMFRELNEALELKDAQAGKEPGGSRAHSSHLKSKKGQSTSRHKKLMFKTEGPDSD
Sequence of Myc proto-oncogene protein (Homo sapiens) (P01106 whole entry, looked up, the tested form may be a part): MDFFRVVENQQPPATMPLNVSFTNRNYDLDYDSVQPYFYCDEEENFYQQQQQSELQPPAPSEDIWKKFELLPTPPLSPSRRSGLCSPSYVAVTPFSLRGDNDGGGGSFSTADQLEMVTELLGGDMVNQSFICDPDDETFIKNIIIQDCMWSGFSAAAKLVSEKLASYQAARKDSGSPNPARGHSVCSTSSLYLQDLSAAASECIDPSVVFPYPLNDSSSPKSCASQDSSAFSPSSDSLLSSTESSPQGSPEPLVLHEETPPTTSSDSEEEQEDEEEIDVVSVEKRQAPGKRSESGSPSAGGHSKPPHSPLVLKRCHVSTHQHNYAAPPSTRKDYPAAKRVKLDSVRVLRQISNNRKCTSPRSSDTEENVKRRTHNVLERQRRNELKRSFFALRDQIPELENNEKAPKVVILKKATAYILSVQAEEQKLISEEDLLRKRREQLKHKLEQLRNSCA
Sequence of Transcriptional activator Myb (Homo sapiens) (P10242 whole entry, looked up): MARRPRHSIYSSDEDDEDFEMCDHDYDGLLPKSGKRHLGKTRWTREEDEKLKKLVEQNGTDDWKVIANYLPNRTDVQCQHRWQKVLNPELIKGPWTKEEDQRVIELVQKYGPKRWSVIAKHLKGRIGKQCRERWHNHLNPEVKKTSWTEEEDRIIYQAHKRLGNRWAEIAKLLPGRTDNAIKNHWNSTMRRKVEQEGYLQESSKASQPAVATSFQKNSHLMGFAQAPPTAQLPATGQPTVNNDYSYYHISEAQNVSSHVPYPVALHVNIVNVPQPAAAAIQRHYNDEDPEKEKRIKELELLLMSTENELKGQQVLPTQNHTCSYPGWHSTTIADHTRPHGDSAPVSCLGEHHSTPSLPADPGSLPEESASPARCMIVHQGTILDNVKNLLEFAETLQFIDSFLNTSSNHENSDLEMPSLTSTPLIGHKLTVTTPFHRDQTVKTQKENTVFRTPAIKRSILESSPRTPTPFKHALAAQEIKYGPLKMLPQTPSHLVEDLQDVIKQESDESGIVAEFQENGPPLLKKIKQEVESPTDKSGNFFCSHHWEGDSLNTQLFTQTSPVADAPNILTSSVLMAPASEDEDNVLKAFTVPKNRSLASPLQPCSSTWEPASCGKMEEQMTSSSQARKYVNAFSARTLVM
Sequence of Nuclear receptor subfamily 4 group A member 2 (Homo sapiens) (P43354 whole entry, looked up, the tested form may be a part): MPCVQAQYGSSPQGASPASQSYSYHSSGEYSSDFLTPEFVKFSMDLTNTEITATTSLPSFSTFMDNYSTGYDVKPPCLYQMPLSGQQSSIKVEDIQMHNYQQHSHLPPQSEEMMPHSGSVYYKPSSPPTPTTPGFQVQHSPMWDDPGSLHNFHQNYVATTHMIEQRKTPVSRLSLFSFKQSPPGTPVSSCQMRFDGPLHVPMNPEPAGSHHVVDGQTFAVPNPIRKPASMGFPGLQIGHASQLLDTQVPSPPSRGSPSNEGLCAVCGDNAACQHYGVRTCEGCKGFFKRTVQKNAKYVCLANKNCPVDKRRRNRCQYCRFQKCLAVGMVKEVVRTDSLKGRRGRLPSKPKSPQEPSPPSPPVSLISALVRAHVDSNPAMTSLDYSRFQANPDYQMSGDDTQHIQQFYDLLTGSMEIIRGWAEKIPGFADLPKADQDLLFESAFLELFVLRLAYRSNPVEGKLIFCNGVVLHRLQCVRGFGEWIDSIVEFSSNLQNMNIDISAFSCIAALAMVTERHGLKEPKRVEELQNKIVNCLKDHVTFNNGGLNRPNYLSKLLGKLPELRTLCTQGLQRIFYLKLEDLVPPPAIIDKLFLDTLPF
Sequence of Estrogen-related receptor gamma (Homo sapiens) (P62508 whole entry, looked up, the tested form may be a part): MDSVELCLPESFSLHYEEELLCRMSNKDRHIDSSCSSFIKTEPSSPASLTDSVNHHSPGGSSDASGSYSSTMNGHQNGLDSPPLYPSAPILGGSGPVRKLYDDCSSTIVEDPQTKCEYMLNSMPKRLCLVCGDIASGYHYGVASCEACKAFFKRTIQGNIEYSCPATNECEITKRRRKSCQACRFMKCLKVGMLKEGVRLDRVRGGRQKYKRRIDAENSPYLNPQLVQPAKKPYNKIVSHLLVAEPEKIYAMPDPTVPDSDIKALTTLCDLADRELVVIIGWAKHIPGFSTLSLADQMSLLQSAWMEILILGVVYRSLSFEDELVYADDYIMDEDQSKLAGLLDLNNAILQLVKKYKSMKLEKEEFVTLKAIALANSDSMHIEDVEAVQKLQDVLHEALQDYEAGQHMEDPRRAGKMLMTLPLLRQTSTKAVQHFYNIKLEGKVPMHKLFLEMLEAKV
Sequence of Oxysterols receptor LXR-alpha (Homo sapiens) (Q13133 whole entry, looked up, the tested form may be a part): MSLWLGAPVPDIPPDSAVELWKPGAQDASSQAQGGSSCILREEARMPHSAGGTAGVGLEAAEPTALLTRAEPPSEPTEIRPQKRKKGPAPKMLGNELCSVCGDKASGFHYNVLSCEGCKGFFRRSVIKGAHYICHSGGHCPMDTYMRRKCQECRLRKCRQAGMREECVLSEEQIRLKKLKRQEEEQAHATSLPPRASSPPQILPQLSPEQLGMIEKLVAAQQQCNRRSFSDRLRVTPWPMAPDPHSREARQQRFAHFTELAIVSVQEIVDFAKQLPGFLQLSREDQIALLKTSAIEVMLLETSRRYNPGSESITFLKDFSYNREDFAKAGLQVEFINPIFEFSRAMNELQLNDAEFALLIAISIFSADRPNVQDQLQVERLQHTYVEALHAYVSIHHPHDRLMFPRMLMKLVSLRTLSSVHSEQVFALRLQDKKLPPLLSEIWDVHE
Sequence of Bile acid receptor (Homo sapiens) (Q96RI1 whole entry, looked up, the tested form may be a part): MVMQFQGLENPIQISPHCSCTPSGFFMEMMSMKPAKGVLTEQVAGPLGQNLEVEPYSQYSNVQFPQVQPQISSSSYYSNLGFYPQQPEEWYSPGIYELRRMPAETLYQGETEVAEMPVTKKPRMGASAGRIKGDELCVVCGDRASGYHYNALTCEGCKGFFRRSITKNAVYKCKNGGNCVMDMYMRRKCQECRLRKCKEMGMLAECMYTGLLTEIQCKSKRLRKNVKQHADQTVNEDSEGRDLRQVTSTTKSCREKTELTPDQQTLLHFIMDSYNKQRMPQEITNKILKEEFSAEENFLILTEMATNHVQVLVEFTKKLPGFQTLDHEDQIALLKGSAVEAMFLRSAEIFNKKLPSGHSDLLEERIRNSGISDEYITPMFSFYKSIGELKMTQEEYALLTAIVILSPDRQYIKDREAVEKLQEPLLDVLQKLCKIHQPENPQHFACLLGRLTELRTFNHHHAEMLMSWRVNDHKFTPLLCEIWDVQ

`N#Cc1cc(Br)c(O)c(Br)c1`: the outcome in [1], in assay [2], in [3], in assay [4], in assay [5] and in [6] was inactive. For the same compound, the compound was classed as inactive in assay [8], in assay [9], in [12] and in [13]. In addition, the AC50 is 10.8 µM (active) in [7], 26.7 µM (active) in assay [10], 40.1 µM (active) in assay [11] and 32.5 µM (active) in assay [14].
With `O=C(O)COc1nc(Cl)c(Cl)cc1Cl`, the call in assay [4], in assay [15], in [16], in assay [5], in [6] and in assay [7] was inactive. Besides, the call in [8], in assay [9], in [11], in assay [12], in assay [13] and in assay [14] was inactive. Besides, in [10], the concentration at half-maximal activity (AC50) was 19.1 µM (active).
For the compound `Oc1ccccc1-c1ccccc1`, the call in assay [3], in [4], in [15], in [17], in assay [16] and in [5] was inactive. Also, the outcome in assay [6], in [7], in assay [8], in assay [11], in [12] and in assay [13] was inactive. For the same compound, in assay [14], the outcome was inactive. In addition, the concentration at half-maximal activity (AC50) in assay [8] was 50 µM (active); in assay [10], 32.7 µM (active) and 26.2 µM (active); in assay [11], 50 µM (active).
Regarding `CC1=C(C(=O)Nc2ccccc2)SCCO1`, the call in assay [1], in [18], in assay [3], in [15], in assay [17] and in assay [5] was inactive. The call in [6], in [7], in [8], in [11], in assay [12] and in [13] was inactive. Moreover, the result in assay [14] was inactive. In assay [10], the AC50 is 16.6 µM (active).
